The entries come from a sample that favours hits as a whole.
Vaccinia pol inh: vaccinia E9 polymerase processive synthesis inhibitors, primary screen, biochemical, absorbance | Vaccinia virus DNA polymerase (E9) processive complex | in vitro processive DNA synthesis, absorbance read-out; hits give low values | normalized absorbance, % (concentration not given with the values) | 0.94% of 46,000 active | AID 493162, 2011; in the data active = normalized absorbance mostly below about 85%, no sharp cut-off; inactive = mostly above about 86%
* = called active by the depositor.

SMILES	Vaccinia pol inh
C=CCn1cc(C(=O)NCCN2CCCCCC2)c(=O)c2cc(S(=O)(=O)N(CC)CC)ccc21	99.1
N=C1S/C(=C/c2ccco2)C(=O)N1c1nccs1	52.4*
c1ccc2cc(CNCCc3ccc4c(c3)OCO4)ccc2c1	104.7
O=C1NC(=Nc2ccccc2)SC1Cc1cccc(C(F)(F)F)c1 (configuration not stated)	100.1
CCN1CCCC1CNC(=O)c1cc2c(s1)-c1ccccc1SC2 (configuration not stated)	72.8*
CN(C)CC(O)Cn1c2ccccc2c2ccccc21 (configuration not stated)	81.4
COc1cc(/C=C2\SC(=S)N(C(C(=O)O)C(C)C)C2=O)cc(OC)c1O (configuration not stated)	99.6

Screens (PubChem BioAssay)
